Results filed as inconclusive are left out. Active and inactive are the calls of the source. Calls follow the shape of the dose curve; as a rule, active = well fitted inhibition curve with a large enough effect; inconclusive = small, poorly fitted or top-dose-only effect; inactive = no such curve, though single readings can be large or run the other way.
Assay: qHTS assay for measurement of the activity of small molecule inhibitors on Zika virus induced Caspase-3 activity in human iPSC derived neural progenitor cells (hNPCs) (AID 1224857); also: % of control where 0% means no effect; nearly all actives have a fitted effect of over 65% in size
Conditions: hNPCs ZIKV-induced caspase-3/7, Caspase-Glo luminescence, 6 h; series mostly up to 45.7 µM; activity change, negative = inhibition: at the top concentration
Text: National Center for Advancing Translational Sciences [NCATS]
Johns Hopkins University School of Medicine
Increase in the Caspase-3 activity indicates an activation of apoptosis cell death pathway caused by Zika virus infection in certain types of neuronal cells including human neural progenitor cells (hNPCs), astrocytes, and astrocytoma cell line (SNB-19). This cell-based caspase-3 activity assay measures the increased caspase-3 activity in the human iPSC derived neural progenitor cells (hNPCs) after a 6-hour Zika virus infection with a luminescence readout. A decrease in the luminescence signal in this assay by small molecule treatment indicates an inhibitory effect of that small molecule on the Zika virus induced caspase-3 activity that may correlate with its effect on reduction of Zika virus caused cell death.
The medium for hNPCs consists of DMEM/F12, N2 supplement (ThermoFisher, Cat.# 17502048), NEAA (ThermoFisher, Cat. # 11140050), 2 ug/ml heparin, 2 uM cyclopamine, and B27 (ThermoFisher, Cat. # 17504044). A Caspase-Glo 3/7 assay kit (catalog number G8092; Promega, Madison, WI) was used to detect caspase-3 activity induced by Zika virus infection in human cells. The reagent mixture was reconstituted as described in the protocol from the manufacturer. Polystyrene tissue culture treated and PDL coated white plates were obtained from Greiner Bio-One (Monroe, NC). Cells were seeded in 384- or 1536-well assay plates and cultured at 37 C with 5% CO2 for 16 to 20 hours. The typical cell seeding density in the 1536-well plate assay is 350 cells/well in 3 ul medium for hNPCs in tissue culture treated plates. Compounds were added to cells and incubated for one hour before addition of ZIKV solution to cells (2 FFU/cell). After incubation at 37 C with 5% CO2 for 6 hours, the reagent mixture of Caspase-Glo 3/7 assay kit was added to each well, followed by incubation at room temperature for 30 minutes. The luminescence intensity of the assay plates was measured using a ViewLux plate reader (PerkinElmer). Data were normalized by using the cell-containing wells without ZIKV as a negative control (0% induction of caspase 3/7 activity) and wells containing ZIKV infected cells (Caspase-3 activity induced) as a positive control (100% induction of caspase 3 activity). The percentage inhibitions of the increased Caspase-3 activity by small molecule inhibitors were then calculated.

| Compound | activity change, negative = inhibition |
| --- | --- |
| CC(C)(C)NC[C@H](O)COc1cccc2c1CCCC2=O | -8.09% (inactive) |
| COc1cc(C(=S)N2CCOCC2)ccc1O | -10.7% (inactive) |
| O=[N+]([O-])c1cccc(S(=O)(=O)NCCNS(=O)(=O)c2cccc([N+](=O)[O-])c2)c1 | -0.461% (inactive) |
| C[C@H]1[C@H]2CC[C@H]3[C@@H]4CC=C5C[C@@H](N(C)C)CC[C@]5(C)[C@H]4CC[C@]23CN1C | -6.73% (inactive) |
| CC(C)(C)CC(C)(C)c1ccc(O)c(-n2nc3ccccc3n2)c1 | 127% (inactive) |
| COc1cc([C@H]2Oc3cc([C@H]4Oc5cc(O)cc(O)c5C(=O)[C@@H]4O)ccc3O[C@@H]2CO)ccc1O | -18.9% (inactive) |
| CN1CCc2cccc3c2[C@H]1Cc1ccc(O)c(O)c1-3 | -28% (inactive) |
| C#C[C@]1(O)CC[C@H]2[C@@H]3CCC4=CC(=O)CC[C@@H]4[C@H]3CC[C@@]21CC | -21.7% (inactive) |
| CCN(CC)CCOc1ccc2c(c1)C(=O)c1cc(OCCN(CC)CC)ccc1-2 | -2.29% (inactive) |
| OC[C@H]1O[C@@H](Oc2ccc(O)cc2)[C@H](O)[C@@H](O)[C@@H]1O | 27.4% (inactive) |
| OC[C@H]1O[C@@H]2O[C@H]3[C@H](O)[C@@H](O)[C@@H](O[C@H]4[C@H](O)[C@@H](O)[C@@H](O[C@H]5[C@H](O)[C@@H](O)[C@@H](O[C@H]6[C@H](O)[C@@H](O)[C@@H](O[C@H]7[C@H](O)[C@@H](O)[C@@H](O[C@H]8[C@H](O)[C@@H](O)[C@@H](O[C@H]1[C@H](O)[C@H]2O)O[C@@H]8CO)O[C@@H]7CO)O[C@@H]6CO)O[C@@H]5CO)O[C@@H]4CO)O[C@@H]3CO | 4.63% (inactive) |
| NC(=S)N/N=C/c1cccnc1 | -8.73% (inactive) |
| CC(C)Cc1ccc(CC(=O)O)cc1 | -6% (inactive) |
| CCN1CCN(C(=O)N[C@@H](C(=O)N[C@@H]2C(=O)N3C(C(=O)O)=C(CSc4nnnn4C)CS[C@H]23)c2ccc(O)cc2)C(=O)C1=O | -22.7% (inactive) |
| O=C(Oc1cccc2cccnc12)c1ccccc1 | -4.62% (inactive) |
| NCCNC(=O)c1ccc(Cl)cn1 | -1.09% (inactive) |
| CN(C)CCC[C@@]1(c2ccc(F)cc2)OCc2cc(C#N)ccc21 | -5.03% (inactive) |
| O=C(CN1CCN(Cc2ccc3c(c2)OCO3)CC1)N1c2ccccc2Sc2ccccc21 | -15.2% (inactive) |
| O=C1C(CCS(=O)c2ccccc2)C(=O)N(c2ccccc2)N1c1ccccc1 (stereo not given) | -1.43% (inactive) |
| CCCCCCCCCCCCCCCC(=O)O | -3.11% (inactive) |

| Compound | activity change, negative = inhibition |
| --- | --- |
| CCOC(=O)[C@H](CCc1ccccc1)N[C@@H](C)C(=O)N1[C@H](C(=O)O)C[C@H]2CCCC[C@@H]21 | 6.22% (inactive) |
| CCCCCCCCCCCCCCC[C@H](O)[C@@H](N)CO | 2.19% (inactive) |
| CC(=O)OCC(=O)[C@H]1CC[C@H]2[C@@H]3CCC4=CC(=O)CC[C@]4(C)[C@H]3CC[C@]12C | 12.8% (inactive) |
| Cc1cccc(C)c1NC(=O)CN1CCCCCC1 | 4.33% (inactive) |
| CC(=O)O[C@]1(C(C)=O)CC[C@H]2[C@@H]3C=C(C)C4=CC(=O)CC[C@]4(C)[C@H]3CC[C@@]21C | 19.5% (inactive) |
| COc1ccc(C(=O)c2ccccc2)c(O)c1 | -0.52% (inactive) |
| O=C(O)CCC(=O)Nc1ccc(S(=O)(=O)Nc2nccs2)cc1 | -5.35% (inactive) |
| CC(O)Cn1cnc2c1c(=O)n(C)c(=O)n2C (stereo not given) | -10.4% (inactive) |
| O=C(c1ccc(F)cc1)C1CCN(CCn2c(=S)[nH]c3ccccc3c2=O)CC1 | 3.98% (inactive) |
| COc1ccccc1N1CCN(CCCCNC(=O)c2ccc(-c3ccc(C(C)=O)cc3)cc2)CC1 | 2.11% (inactive) |
| COc1ccc(C(=O)c2ccccc2O)c(O)c1 | -8.77% (inactive) |
| N#C/C(=C1\SCC(c2ccccc2Cl)S1)n1ccnc1 (stereo not given) | 4.2% (inactive) |
| O=C(NCCc1c[nH]c2ccccc12)c1cccnc1 | 5.64% (inactive) |
| NC(N)=NCc1cccc(I)c1 | -2.44% (inactive) |
| CC(C)[C@@H]1CC[C@@H](C)CC1=O | -8.45% (inactive) |
| OC1C(O)C(O)C(O)C(O)C1O (stereo not given) | 0% (inactive) |
| CC(=O)O[C@H]1C[C@@H]2CC[C@@H]3[C@H](CC[C@@]4(C)[C@H]3C[C@H]([N+]3(C)CCCCC3)[C@@H]4OC(C)=O)[C@@]2(C)C[C@@H]1N1CCCCC1 | 24.4% (inactive) |
| O=C(N/N=C/c1ccc([N+](=O)[O-])o1)c1ccc(O)cc1 | -23.3% (inactive) |
| N#CCC(=O)NN | 16.9% (inactive) |
| O=C(O)c1ccc(S(=O)(=O)N(Cl)Cl)cc1 | 13.8% (inactive) |

Reference: PubChem BioAssay (NCATS)
